Assay results from PubChem BioAssay (Tox21).
Results filed as inconclusive are left out. A number with no mark means an inactive call. Active and inactive are the calls of the source. Calls come from the whole dose curve; as a rule, active = well fitted cell-killing curve with a large enough effect in the repeat runs; inconclusive = weak or mixed curves, or effect the other way; inactive = flat fitted curve, though single readings scatter.

Experiment: cAMP Responsive Elements (CRE) small molecule antagonists, cell-based qHTS assay: qHTS cell viability counter screen (AID 2060913); note: nearly all actives have a fitted effect of over 40% in size
Conditions: CRE-bla HEK293T viability, CellTiter-Glo luminescence, 5 h; series mostly up to 92.4 µM; viability change, negative = cytotoxic: at the top concentration
Excerpt: U.S. Tox21 Program National Center for Advancing Translational Sciences [NCATS] Division of Preclinical Innovation [DPI] U.S. Environmental Protection Agency [EPA] National Institutes of Environmental Health Sciences [NIEHS] National Toxicology Program [NTP] U.S. Food and Drug Administration [FDA] Tox21 Assay Overview: CREB (cyclic-AMP Responsive Element Binding Protein) is a cellular transcription factor. It binds to certain DNA sequences called cAMP Responsive Elements (CRE) and regulates the transcription of the genes. […] This cell line can be used to find agonists/antagonists of the cyclic AMP signaling pathway. The activation of the report gene under culture conditions can be detected by fluorescence intensity. This cell line has been used to screen the Tox21 10K compound library to identify agonists that induce oxidative stress. The cytotoxicity of the Tox21 compound library against the CRE-bla cell line was tested in parallel by measuring the cell viability using CellTiter-Glo assay (Promega, Madison, WI) in the same wells.
Tox21 Assay Protocol Summary: CRE-bla Hek 293T cells were suspended in assay medium (DMEM containing 10% dialyzed FBS, 0.1 mM NEAA, 1 mM sodium pyruvate and 25 mM HEPES) and dispensed at 2,000 cells/4 uL /well into 1536-well black wall/clear bottom plates using a Multidrop Combi (ThermoFisher Scientific, Waltham, MA) dispenser. After the assay plates were incubated at 37 C/5% CO2 for 18 hrs, 23 nL of compounds dissolved in DMSO, positive controls or DMSO only was transferred to the assay plate by a pintool workstation (Kalypsys, San Diego, CA), followed by addition of 1 uL of 1.25uM NKH477 (0.25 uM as final concentration) in assay medium using a Flying Reagent Dispenser (Aurora Discovery, San Diego, CA). The plates were incubated at 37 C and 5% CO2 for 3 hrs. Then 1 uL of LiveBLAzer B/G FRET substrate (Invitrogen, Carlsbad, CA) was added to each well using Bioraptr Flying Reagent Dispenser (FRD, Aurora Discovery, San Diego, CA). The plates were incubated at room temperature for 2 h, then fluorescence intensities were measured using an Envision plate reader (PerkinElmer, Shelton, CT) at Excitation 405nm, Emission 460nm and 530nm. The % activity was determined from the ratio of 460nm/530nm. For cell viability readout that measures cytotoxicity, 4 uL /well of CellTiter-Glo reagent was added into the assay plates using Bioraptr FRD. After 30 min incubation at room temperature, the luminescence intensity in the assay plates was measured using a ViewLux (PerkinElmer, Shelton, CT) plate reader.
% is set by controls: 0 for no effect and ±100 for the full control effect.

Structure (SMILES) | Potency | viability change, negative = cytotoxic
Clc1ccc(C(c2ccc(Cl)cc2)C(Cl)(Cl)Cl)cc1 | inactive | 
O=C(O)CCCOc1ccc(Cl)cc1Cl | inactive | 
Clc1ccc(-c2ccccc2)cc1 |  | -7.46%
Nc1cc(Cl)ccc1Cl |  | -3.44%
c1cc(OCC2CO2)ccc1Cc1ccc(OCC2CO2)cc1 (stereo not given) | inactive | 
Oc1ccc2ccc3cccc4ccc1c2c34 |  | 0.136%
N#Cc1ccccc1Cl |  | 8.83%
O=C(NC(O)C(Cl)(Cl)Cl)NC(O)C(Cl)(Cl)Cl (stereo not given) |  | 1.87% [at 42.5 µM]
CCCCCCCCCCCC(=O)O | inactive | 
S=C=S |  | 6.15%
CC(=O)CCc1ccc2c(c1)OCO2 |  | 14.4%
O=P1(NCCCl)OCCCN1CCCl (stereo not given) | inactive | 
CCC[CH2][Sn]([CH2]CCC)([O]C(C)=O)[O]C(C)=O |  | 3.69%
O=P(OCCCl)(OCCCl)OCCCl |  | 6.75%
C#C[C@]1(O)CC[C@H]2[C@@H]3CCC4=CC(=O)CC[C@]4(C)[C@H]3CC[C@@]21C | inactive | 
CNC(=O)Oc1cccc2c1OC(C)(C)O2 | inactive | 
COP(=S)(OC)Oc1ccc([N+](=O)[O-])cc1 | inactive | 
CC(C)CBr |  | 9.5%
CCC(C)c1cc([N+](=O)[O-])cc([N+](=O)[O-])c1O (stereo not given) |  | 12.9%
CC(C)C(Nc1ccc(C(F)(F)F)cc1Cl)C(=O)OC(C#N)c1cccc(Oc2ccccc2)c1 (stereo not given) |  | -19.5%

Structure (SMILES) | Potency | viability change, negative = cytotoxic
Cc1ccc2ccccc2c1 |  | -4.41%
O=CC=O |  | 14.1%
c1ccc(NNc2ccccc2)cc1 | inactive | 
C[CH2][Hg][N]1C(=O)C2C(C1=O)C1(Cl)C(Cl)=C(Cl)C2(Cl)C1(Cl)Cl (stereo not given) |  | -25.3% [at 18.9 µM]
CC[C@H](N)c1ccccc1 |  | 9.32%
CCOC(=O)CC(SP(=S)(OC)OC)C(=O)OCC (stereo not given) | inactive | 
c1ccc(N2CCNCC2)cc1 |  | 5.21% [at 42.5 µM]
COP(=S)(OC)Oc1ccc(S(N)(=O)=O)cc1 |  | 0.211% [at 42.5 µM]
CON(C)C(=O)Nc1ccc(Cl)cc1 |  | -4.27%
CCOCCOC(C)=O |  | -10.2%
CN(C)C(=O)C(c1ccccc1)c1ccccc1 | inactive | 
Clc1ccc(Oc2ccccc2)cc1 |  | -7.21%
COP(=S)(OC)Oc1ccc([N+](=O)[O-])c(C)c1 |  | -7.59%
CC[N+]1(C)CCCC(OC(=O)C(O)(c2ccccc2)c2ccccc2)C1 (stereo not given) |  | 1.35% [at 42.5 µM]
CC(C)CP(=S)(S)CC(C)C |  | 0.894%
Nc1ncn[nH]1 |  | 2.62%
OCC(Cl)CCl (stereo not given) |  | 0.574%
C=CC(=O)OCCCCOC(=O)C=C |  | 4.19%
Clc1nc(Cl)nc(Cl)n1 | inactive | 
O=P1(N(CCCl)CCCl)NCCCO1 (stereo not given) | inactive | 
